# Paper PMC5540273 (PLoS ONE, 2017)
# Where “and” joins values, the source holds several entries; their conditions need not be identical. Equal entries are not always repeated. Where two headings read alike, the source gives them in different places.
# Legend:
# DAPK1 = details: concentration: 1 μM, replicates: in singlicate, n = 1
# DAPK2 = details: concentration: 1 μM, replicates: in singlicate, n = 1
# DAPK3 = details: concentration: 1 μM, replicates: in singlicate, n = 1
# DCAMKL1 = system: T1, DCAMKL1; details: concentration: 1 μM, replicates: in singlicate, n = 1
# T1 construct: gene DCLK1
# DCAMKL2 = system: T2, DCAMKL2; details: concentration: 1 μM, replicates: in singlicate; n = 1
# T2 construct: gene DCLK2
# DCAMKL3 = system: T3, DCAMKL3; details: concentration: 1 μM, replicates: in singlicate, n = 1
# T3 construct: gene DCLK3
# DDR1 = details: concentration: 1 μM, replicates: in singlicate, n = 1
# DDR2 = details: concentration: 1 μM, replicates: in singlicate, n = 1
# DLK = system: T4, DLK; details: concentration: 1 μM, replicates: in singlicate, n = 1
# T4 construct: gene MAP3K12
# DMPK2 = system: T5, DMPK2; details: concentration: 1 μM, replicates: in singlicate, n = 1
# T5 construct: gene CDC42BPG
# DMPK = details: concentration: 1 μM, replicates: in singlicate, n = 1
# DRAK1 = system: T6, DRAK1; details: concentration: 1 μM, replicates: in singlicate, n = 1
# T6 construct: gene STK17A
# DRAK2 = system: T7, DRAK2; details: concentration: 1 μM, replicates: in singlicate; n = 1
# T7 construct: gene STK17B
# DYRK1A = details: concentration: 1 μM, replicates: in singlicate; n = 1
# DYRK1B = details: concentration: 1 μM, replicates: in singlicate, n = 1
# DYRK2 = details: concentration: 1 μM, replicates: in singlicate, n = 1
# EGFR = details: concentration: 1 μM, replicates: in singlicate, n = 1
# EIF2AK1 = details: concentration: 1 μM, replicates: in singlicate; n = 1
# EPHA1 = details: concentration: 1 μM, replicates: in singlicate, n = 1
# EPHA2 = details: concentration: 1 μM, replicates: in singlicate, n = 1
# 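Further: KINOMEscan kinase panel screen.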
smiles,measurement,setting,value
O=c1cc(N2CCOCC2)nc2n(Cc3cccc(F)c3)ccn12 [GSK2297430],%Inh,DAPK1,0%
same,%Inh,DAPK2,0%
same,%Inh,DAPK3,0%
same,%Inh,DCAMKL1,0%
same,%Inh,DCAMKL2,0%
same,%Inh,DCAMKL3,2%
same,%Inh,DDR1,0%
same,%Inh,DDR2,1%
same,%Inh,DLK,23%
same,%Inh,DMPK2,4%
same,%Inh,DMPK,12%
same,%Inh,DRAK1,5%
same,%Inh,DRAK2,0%
same,%Inh,DYRK1A,26%
same,%Inh,DYRK1B,0%
same,%Inh,DYRK2,5%
same,%Inh,EGFR,32%
same,%Inh,EIF2AK1,0%
same,%Inh,EPHA1,14%
same,%Inh,EPHA2,9%
[2H]C([2H])(c1cccc(C(F)(F)F)c1C)n1ccn2c(=O)nc(N3CCOCC3)cc12 [GSK2336394],%Inh,DAPK1,26%
same,%Inh,DAPK2,0%
same,%Inh,DAPK3,6%
same,%Inh,DCAMKL1,8%
same,%Inh,DCAMKL2,18%
same,%Inh,DCAMKL3,21%
same,%Inh,DDR1,0%
same,%Inh,DDR2,0%
same,%Inh,DLK,10%
same,%Inh,DMPK2,0%
same,%Inh,DMPK,0%
same,%Inh,DRAK1,0%
same,%Inh,DRAK2,0%
same,%Inh,DYRK1A,16%
same,%Inh,DYRK1B,0%
same,%Inh,DYRK2,1%
same,%Inh,EGFR,28%
same,%Inh,EIF2AK1,0%
same,%Inh,EPHA1,12%
same,%Inh,EPHA2,8%
COc1ccc(Nc2nccc(N3CCC(NC(=O)Nc4cccc(C(C)=O)c4)C3)n2)cc1 (stereo not drawn) [GSK1379731],%Inh,DAPK1,0%
same,%Inh,DAPK2,0%
same,%Inh,DAPK3,0%
same,%Inh,DCAMKL1,0%
same,%Inh,DCAMKL2,0%
same,%Inh,DCAMKL3,0%
same,%Inh,DDR1,12%
same,%Inh,DDR2,14%
same,%Inh,DLK,0%
same,%Inh,DMPK2,2%
same,%Inh,DMPK,0%
same,%Inh,DRAK1,0%
same,%Inh,DRAK2,0%
same,%Inh,DYRK1A,23%
same,%Inh,DYRK1B,0%
same,%Inh,DYRK2,0%
same,%Inh,EGFR,15%
same,%Inh,EIF2AK1,0%
same,%Inh,EPHA1,2%
same,%Inh,EPHA2,4%
N#Cc1c(N2CCOCC2)sc(-c2ccn[nH]2)c1-c1ccc(Cl)cc1,%Inh,DAPK1,3%
same,%Inh,DAPK2,0%
same,%Inh,DAPK3,0%
same,%Inh,DCAMKL1,7%
same,%Inh,DCAMKL2,11%
same,%Inh,DCAMKL3,0%
same,%Inh,DDR1,15%
same,%Inh,DDR2,6%
same,%Inh,DLK,19%
same,%Inh,DMPK2,2%
same,%Inh,DMPK,4%
same,%Inh,DRAK1,0%
same,%Inh,DRAK2,0%
same,%Inh,DYRK1A,0%
same,%Inh,DYRK1B,47%
same,%Inh,DYRK2,0%
same,%Inh,EGFR,0%
same,%Inh,EIF2AK1,0%
same,%Inh,EPHA1,1%
same,%Inh,EPHA2,0%
C[C@@H](Oc1cc(-n2cnc3ccc(NC(=O)NC(C)(C)C)cc32)sc1C(N)=O)c1ccccc1Cl [GSK346294],%Inh,DAPK1,20%
same,%Inh,DAPK2,10%
same,%Inh,DAPK3,19%
same,%Inh,DCAMKL1,31%
same,%Inh,DCAMKL2,0%
same,%Inh,DCAMKL3,0%
same,%Inh,DDR1,16%
same,%Inh,DDR2,18%
same,%Inh,DLK,33%
same,%Inh,DMPK2,16%
same,%Inh,DMPK,0%
same,%Inh,DRAK1,0%
same,%Inh,DRAK2,0%
same,%Inh,DYRK1A,0%
same,%Inh,DYRK1B,0%
same,%Inh,DYRK2,15%
same,%Inh,EGFR,32%
same,%Inh,EIF2AK1,0%
same,%Inh,EPHA1,4%
same,%Inh,EPHA2,0%
NS(=O)(=O)c1cccc(-c2ccc3ncc(N4CCOCC4)nc3c2)c1 [GSK1535721],%Inh,DAPK1,18%
same,%Inh,DAPK2,12%
same,%Inh,DAPK3,18%
same,%Inh,DCAMKL1,10%
same,%Inh,DCAMKL2,0%
same,%Inh,DCAMKL3,0%
same,%Inh,DDR1,0%
same,%Inh,DDR2,23%
same,%Inh,DLK,26%
same,%Inh,DMPK2,1%
same,%Inh,DMPK,0%
same,%Inh,DRAK1,0%
same,%Inh,DRAK2,0%
same,%Inh,DYRK1A,0%
same,%Inh,DYRK1B,4%
same,%Inh,DYRK2,28%
same,%Inh,EGFR,12%
same,%Inh,EIF2AK1,0%
same,%Inh,EPHA1,0%
same,%Inh,EPHA2,7%
CC(C)(CN)c1nc(-c2ccc(Cl)c(O)c2)c(-c2ccncc2)[nH]1.O=C(O)C(F)(F)F [SB-477794],%Inh,DAPK1; 1 µM,11% and 19%
same,%Inh,DAPK2; 1 µM,0% and 5%
same,%Inh,DAPK3; 1 µM,33% and 17%
same,%Inh,DCAMKL1; 1 µM,7% and 3%
same,%Inh,DCAMKL2,0%
same,%Inh,DCAMKL3; 1 µM,29% and 36%
same,%Inh,DDR1; 1 µM,94.5% and 90.8%
same,%Inh,DDR2; 1 µM,80% and 78%
same,%Inh,DLK; 1 µM,37% and 42%
same,%Inh,DMPK2; 1 µM,90.8% and 88%
same,%Inh,DMPK; 1 µM,0% and 98.6%
same,%Inh,DRAK1; 1 µM,0% and 5%
same,%Inh,DRAK2,0%
same,%Inh,DYRK1A,0%
same,%Inh,DYRK1B; 1 µM,0% and 5%
same,%Inh,DYRK2; 1 µM,0% and 5%
same,%Inh,EGFR; 1 µM,70% and 47%
same,%Inh,EIF2AK1,0%
same,%Inh,EPHA1; 1 µM,97.1% and 95.8%
same,%Inh,EPHA2; 1 µM,26% and 33%
O=C(NCCCN1CCOCC1)c1cccc(Nc2nccc(Nc3ccc(Oc4ccccc4)cc3)n2)c1 [GW663929],%Inh,DAPK1,48%
same,%Inh,DAPK2,35%
same,%Inh,DAPK3,81%
same,%Inh,DCAMKL1,38%
same,%Inh,DCAMKL2,0%
same,%Inh,DCAMKL3,3%
same,%Inh,DDR1,35%
same,%Inh,DDR2,50%
same,%Inh,DLK,13%
same,%Inh,DMPK2,16%
same,%Inh,DMPK,0%
same,%Inh,DRAK1,10%
same,%Inh,DRAK2,8%
same,%Inh,DYRK1A,0%
same,%Inh,DYRK1B,31%
same,%Inh,DYRK2,16%
same,%Inh,EGFR,80%
same,%Inh,EIF2AK1,0%
same,%Inh,EPHA1,0%
same,%Inh,EPHA2,0%
O=C1NC(=O)C(N2CCc3ccccc32)=C1c1cccc(Cl)c1 [SB-408010],%Inh,DAPK1,5%
same,%Inh,DAPK2,0%
same,%Inh,DAPK3,0%
same,%Inh,DCAMKL1,0%
same,%Inh,DCAMKL2,21%
same,%Inh,DCAMKL3,21%
same,%Inh,DDR1,0%
same,%Inh,DDR2,0%
same,%Inh,DLK,0%
same,%Inh,DMPK2,0%
same,%Inh,DMPK,7%
same,%Inh,DRAK1,0%
same,%Inh,DRAK2,0%
same,%Inh,DYRK1A,0%
same,%Inh,DYRK1B,0%
same,%Inh,DYRK2,7%
same,%Inh,EGFR,0%
same,%Inh,EIF2AK1,5%
same,%Inh,EPHA1,3%
same,%Inh,EPHA2,15%
